TDP1 cell CPT = DT40-hTDP1 cell growth loss with CPT; AID 686979; 420,000 compounds, 12% hits; Potency, µM (series often up to 46.2 µM), hits mostly inhibitors; chicken DT40 Tdp1-/-;hTDP1 cells + 20 nM CPT, ATP luminescence, 48 h; note: nearly all actives have a fitted effect of over 55% in size
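Chicken DT40 Tdp1-/- cells stably complemented with human TDP1 were seeded at 400 cells/well in medium containing 20 nM camptothecin, exposed to pin-transferred compounds, and grown at 37 °C for at least 48 hr. Viability was read as ATP luminescence.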
DT40 TDP1 no CPT = qHTS for Inhibitors of human tyrosyl-DNA phosphodiesterase 1 (TDP1): qHTS in cells in absence of CPT; Potency, µM (top dose mostly 46.2 µM), actives largely listed as inhibitors; AID 686978, 2013; DT40 Tdp1-/- hTDP1 cells, no CPT, ATP luminescence, 48 h; 420,000 compounds, 15% hits; note: nearly all actives have a fitted effect of over 55% in size
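Chicken DT40 Tdp1-/- cells complemented with human TDP1, screened without camptothecin (DMSO vehicle only), 400 cells/well. Compounds pin-transferred, cells incubated at 37 °C for at least 48 hr. Growth read as ATP-dependent luminescence (CellTiter-Glo, 30 min at RT).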
HT1080 IDH1KD tx = kills HT-1080 cells with IDH1 knockdown. HT-1080 IDH1 knockdown viability, ATP luminescence, 48 h. Potency, µM (series often up to 46.1 µM), hits mostly cytotoxic. 360,000 compounds, 2% hits. AID 686971
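% activity derives from luminescence (CellTiter-Glo), normalised to DMSO and no-cell wells. HT-1080-IDH1KD cells, 750/well, had 48 h compound exposure at 37 °C.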
HT1080-NT tox = kills 2HG-producing HT-1080-NT fibrosarcoma cells; HT-1080-NT fibrosarcoma viability, CellTiter-Glo ATP luminescence, 48 h; Potency, µM (series often up to 46.1 µM), most hits filed as cytotoxic; 360,000 compounds, 1.6% hits; AID 686970;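 note: NT is the 2HG producing partner of a matched IDH1 knockdown line; nearly all actives have a fitted effect of over 55% in size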
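750 cells/well, RPMI + 5% FBS; 2 h settle, compound pin-transfer, 48 h at 37 degrees C. CellTiter-Glo 10 min RT, luminescence. Normalized to DMSO and media-only wells.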
IL1B secr inh = inflammasome signaling inhibition, IL-1 beta readout; 360,000 compounds, 4.7% hits; activity change, % at 57.5 µM; THP-1 LPS/ATP IL-1B secretion, AlphaLISA, 16 h; stronger effect = lower value; in the data active = activity change below about -50%; inconclusive = mostly about -30% to -49%
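Secreted IL-1B measured by AlphaLISA bead assay after 16 h compound exposure of THP-1 cells; compounds (final up to 57.5 uM) added 1 h before LPS (250 ng/mL) and ATP (1.25 mM) stimulation; lower signal means less secretion.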
Numbers stand for hits; - = inactive; ? = inconclusive; . = no result given; [ ] = dose if it differs, or a comment. This is a sample that favours compounds with a hit; in the whole collection about 19% have one here. Unless noted, calls come from the whole dose curve; as a rule, active = well fitted curve in the direction sought with a large enough effect; inconclusive = small, poorly fitted or top-dose-only effect, or another doubt; inactive = no such curve, though single readings can be large; an effect the other way counts as inactive or inconclusive.

SMILES	TDP1 cell CPT	DT40 TDP1 no CPT	HT1080 IDH1KD tx	HT1080-NT tox	IL1B secr inh
CCCn1c(=NC(=O)CCS(=O)(=O)c2ccccc2)sc2cc(S(N)(=O)=O)ccc21	21µM	21µM	-	-	-
CC(C)(C)NC(=O)C[C@H]1C[C@H](C(=O)N2CCOCC2)[C@@]2(CCC3CCCC3)c3[nH]c4ccc(Cl)cc4c3CCN2C1=O	?	16µM	?	?	-60
CSc1ccc(CN2CCC(Oc3ccc(C(=O)N4CCCC4)cc3)CC2)cc1	-	?	-	?	-
Cc1ccccc1-c1cc2nc(OCC3CCCO3)n(C)c(=O)c2s1 (stereo unspecified)	?	?	-	-	-
COc1ccc(C(=O)CSc2nnc(-c3cccs3)n2-c2ccccc2)cc1	-	-	-	-	-
COc1ccc(OC)c(NC(=O)C(C)OC(=O)c2cc3ccccc3[nH]2)c1 (stereo unspecified)	?	?	-	-	-
COC(=O)C1=C(C(=O)OC)[C@@H]2N(C)c3ccc(OC)cc3[C@@]23C[C@@H](C(=O)OC)N(C(=O)COCc2ccccc2)C3=N1	?	-	-	-	-
COc1ccc(C(O)c2nc(-c3ccc(F)c(Cl)c3)cs2)cc1 (stereo unspecified)	?	?	?	?	-
Cc1cccc(CNc2nc(-c3ccc4c(c3)OCO4)nc3ccccc23)c1	?	23µM	.	.	.
CCOC(=O)c1ccc(NC(=O)c2nc[nH]c2C(=O)NCCCCNC(=O)c2[nH]cnc2C(=O)Nc2ccc(C(=O)OCC)cc2)cc1	?	4.6µM	-	-	-
CCOC(=O)N1CCN(c2ccc(S(=O)(=O)N3CCC(C)CC3)cc2[N+](=O)[O-])CC1	20.6µM	13µM	?	-	-
Cc1cccc(-c2nc3cc(NC(=O)Cc4ccc(Cl)cc4)ccc3o2)c1	16.4µM	10.3µM	.	.	.
COc1ccc(-c2nc3cc(C)ccn3c2NCC2CCCO2)cc1OC (stereo unspecified)	-	-	-	-	-
COc1nc(C)nc(NC(=O)NS(=O)(=O)c2ccc(C)cc2)n1	-	-	-	-	-
COc1ccc(OC)c(-c2nnc(SCC(=O)N3CCCC3)o2)c1	-	-	-	-	-
Cc1nc(C(=O)N2CCCC(N3CCN(c4ccc(F)cc4)CC3)C2)cs1 (stereo unspecified)	21µM	15µM	-	-	-
Cc1cc(C(=O)N/N=C/c2ccc3c(c2)OCO3)c2ccccc2n1	2.3µM	2.1µM	4.1µM	?	-
Cc1ccc(CN2c3ccccc3-c3nc(SCC(=O)NCc4ccccc4)ncc3S2(=O)=O)cc1	-	-	.	.	.
C=CCNC(=S)N1CCC(C(=O)c2ccc(C)cc2)CC1	26µM	?	-	-	-
COc1ccc(C(=O)C2CCCN(C(=O)/C=C/c3ccccn3)C2)c(C)c1 (stereo unspecified)	-	?	-	-	-
OC(c1ccc(F)c(F)c1)c1nc(-c2ccc3ccccc3c2)cs1 (stereo unspecified)	?	?	?	?	-
O=C(NNC(=O)C12CC3CC(CC(C3)C1)C2)c1ccccn1	4.11µM	5.17µM	?	-	-96.9
CC1CCCN(C(=O)CCc2nnc(-c3ccc4c(c3)OCO4)o2)C1 (stereo unspecified)	-	-	-	-	-
COc1ccccc1-n1cc(-c2ccc(C)cc2)nc1S(=O)(=O)CC(=O)Nc1ccccc1C(F)(F)F	?	16µM	.	.	.
COC(CNC(=O)CCc1c(C)nc2c(c(C)nn2-c2ccc(C)cc2)c1C)OC	?	?	-	-	-
SMILES	TDP1 cell CPT	DT40 TDP1 no CPT	HT1080 IDH1KD tx	HT1080-NT tox	IL1B secr inh
Cc1ccccc1-c1cc2nc(Oc3ccc4c(c3)OCO4)n(C)c(=O)c2s1	12µM	?	-	-	?
O=C(OCC(O)CO)c1ccccc1Nc1ccnc2cc(Cl)ccc12 (stereo unspecified)	?	?	-	-	-83
COc1cc(-c2nc(S(=O)(=O)c3ccc(C)cc3)c(N3CCOCC3)o2)cc(OC)c1OC	12µM	9.2µM	-	-	-
COc1cccc(-n2c(=O)c3sc4ccccc4c3n(CC(=O)Nc3ccccc3OC)c2=O)c1	9.2µM	15µM	.	.	.
CCc1c(C)nc2c(-c3ccccc3)c[nH]n2c1=O	?	?	?	-	-
Cc1nc2cc(-c3ccccc3)sc2c(=O)n1N	16.4µM	?	3.66µM	3.66µM	-
CCOc1ccc2nc(NC(=S)NCc3ccccc3)sc2c1	?	?	4µM	?	-
O=c1cc(-c2ccc(Cl)cc2)[nH]c2ccccc12	4.11µM	6.51µM	-	-	-
CC(C)n1[nH]c2ccccc2c1=O	-	-	-	-	-
Cc1cncn1CCc1nc2c3ccccc3nc(SCC(=O)Nc3cccc(Cl)c3)n2n1	18µM	7.3µM	-	-	-97
c1ccc(COc2ccc(OCCCNC3CCCC3)cc2)cc1	?	21µM	?	23µM	-96
Cc1ccc(C)c(N2CCN(C(=O)c3nn(C)c4c3CS(=O)(=O)c3ccccc3-4)CC2)c1	23µM	23µM	-	-	?
O=c1oc(Nc2ccc(F)cc2)nc2ccccc12	-	?	-	-	-
CCOC(=O)c1c(C)oc2c1c(C(c1cccnc1)N1CCOCC1)c(O)c1ccccc12 (stereo unspecified)	?	18µM	?	?	-110
O=S1(=O)CC(N2CC=CC2)CN1Cc1cn(Cc2cccc(C(F)(F)F)c2)nn1 (stereo unspecified)	-	-	-	-	-
Cc1ccc(-n2ncc3c(SCc4ccccn4)ncnc32)c(C)c1	?	16.4µM	?	?	-69.2
Cc1cc(-c2nnc(CCC(=O)NCc3ccc(OC(F)(F)F)cc3)o2)no1	-	-	-	-	-
CCN(CC)S(=O)(=O)c1ccc(C(=O)Nc2cccc(C)c2)cc1	?	-	-	-	?
O=C(NCCc1c[nH]c2ccccc12)C1CCC(=O)N(CCc2cccc(F)c2)C1 (stereo unspecified)	?	8.2µM	-	-	-
CC(=O)c1cc2cccc(OC3(C)CCN(Cc4ccc(-c5ccccn5)cc4)C3)c2o1 (stereo unspecified)	?	18µM	-	-	-
CC(C)(C)C(=O)CSc1n[nH]c(-c2ccccc2)n1	-	?	.	.	.
Cc1ccc([C@@H]2C[C@H]3[C@@H](CN2S(=O)(=O)c2ccc(C)cc2)C(=O)C[C@@H](c2ccccc2)N3S(=O)(=O)c2ccc(C)cc2)cc1	-	-	-	-	-
CCOC(=O)Cc1cc(-c2ccc(OC)cc2)nc2ccc3ccccc3c12	18µM	?	-	-	-
CN1CCN(S(=O)(=O)c2cccs2)CC1	-	-	-	-	-
O=S(=O)(Cc1noc(-c2ccccc2Cl)n1)c1ccccn1	-	-	-	-	-
O=C(Cc1ccc(N2CCNC2=O)cc1)N1CCCC(Nc2ccc(F)c(F)c2)C1 (stereo unspecified)	2.31µM	3.66µM	2.91µM	3.26µM	-
COc1ccc(OC)c(CNC(=O)c2ccc(C)c(NC(=O)C3=C(C)OCCS3)c2)c1	-	-	-	-	-
O=C(Nc1cccc2c1CCCC2)c1ccccc1F	?	-	-	-	-

High-throughput results deposited in PubChem by National Center for Advancing Translational Sciences (NCATS).
